PubChem BioAssay (NCI)
This is part of a sample that, as a whole, favours compounds with a hit. Of some 83,000 tested, about 20% had one in any assay.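 Single-dose data. Exposure time 48 hours. Values below 10 considered active.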 Values without a mark were called inactive. The source made the active and inactive calls.

Columns and labels:
Test in all cases: NCI-60 one-dose screen, 48 h (100 = growth as untreated, 0 = no growth, -100 = all killed)
Settings in all cases: 10 µM unless noted
NCI-H23 lung = tested on: NCI-H23 lung
NCI-H226 lung = tested on: NCI-H226 lung
NCI-H322M lung = tested on: NCI-H322M lung
HOP-62 NSCLC = tested on: HOP-62 NSCLC
NCI-H460 lung = tested on: NCI-H460 lung
HOP-92 NSCLC = tested on: HOP-92 NSCLC
NCI-H522 lung = tested on: NCI-H522 lung
A549/ATCC NSCLC = tested on: A549/ATCC NSCLC
786-0 renal = tested on: 786-0 renal
COLO 205 colon = tested on: COLO 205 colon
DU-145 prostate = tested on: DU-145 prostate
K-562 leukemia = tested on: K-562 leukemia
MALME-3M melanoma = tested on: MALME-3M melanoma
MDA-MB-231 breast = tested on: MDA-MB-231 breast
RXF 393 renal = tested on: RXF 393 renal
SF-268 CNS = tested on: SF-268 CNS
SF-295 CNS = tested on: SF-295 CNS
SF-539 CNS = tested on: SF-539 CNS
UACC-257 melanoma = tested on: UACC-257 melanoma
M14 melanoma = tested on: M14 melanoma

Row | SMILES | growth (NCI-H23 lung) | growth (NCI-H226 lung) | growth (NCI-H322M lung) | growth (HOP-62 NSCLC) | growth (NCI-H460 lung) | growth (HOP-92 NSCLC) | growth (NCI-H522 lung) | growth (A549/ATCC NSCLC) | growth (786-0 renal) | growth (COLO 205 colon) | growth (DU-145 prostate) | growth (K-562 leukemia) | growth (MALME-3M melanoma) | growth (MDA-MB-231 breast) | growth (RXF 393 renal) | growth (SF-268 CNS) | growth (SF-295 CNS) | growth (SF-539 CNS) | growth (UACC-257 melanoma) | growth (M14 melanoma)
1 | CN(C)CCCNC(=O)c1cncnc1Nc1ccc2c(ccn2Cc2cccc(F)c2)c1 | 95.6% | 99.4% | 98.6% | 99.9% | 95.5% | 78.3% | 98.2% | 84.9% | 79.5% | 84.6% | 97.8% | 37.5% | 81.9% | 67.6% | 70.9% | 85.6% | 106% | 83.7% | 84.4% | 107%
2 | Cc1ccc(O)c(NC(=O)c2cccc(Nc3ccnc(C(F)(F)F)c3)c2)c1 | 44.1% | 44.8% | 86.5% | 85.6% | 55.4% | 77.6% | 43.1% | 60.3% | 50% | 128% | 80.9% | 40.9% | 70.1% | 58.9% | 91.2% | 76.6% | 40.3% | 72.6% | 58.7% | 68.4%
3 | COC(=O)/C=C1/SC(=NCc2ccccc2)N(CCc2c[nH]c3ccccc23)C1=O | 87.2% | 109% | 98.9% | 102% | 91.8% | 74.6% | 77.1% | 93.1% | 89.4% | 98.7% | 72.5% | 48.5% | 108% | 91% | 81.9% | 90.3% | 89.9% | 105% | 81.6% | 80.5%
4 | O=C(/C=C/c1ccccc1Cl)c1cccc(OCCCCOc2cccc(C(=O)/C=C/c3ccccc3Cl)c2)c1 | 96.5% | 90.3% | 99.9% | 103% | 99.6% | 94.4% | 97.1% | 95.3% | 103% | 107% | 102% | 99.2% | 91.9% | 102% | 99.6% | 106% | 104% | 101% | 98.2% | 86.5%
5 | CC(O)CNC(Cc1ccccc1)c1ccc2c(c1)OCO2 (stereo not given) | 98.5% | 90% | 93.6% | 60.9% | 103% | 67.2% | 71.9% | 84.6% | 83% | 71.4% | 107% | 90.5% | 91% | 99.5% | 110% | 95.9% | 88.8% | 87.4% | 103% | 80.4%
6 | COc1cc(/C=N/NC(=O)c2ccc(-n3cc(-c4ccccc4)nn3)cc2)cc(OC)c1OC | 59.1% | 32.5% | 60.6% | 71.7% | 41.5% | 86.9% | 68.3% | 81.2% | 93.8% | 56.7% | 56.9% | 60.6% | -1.82% (active) | 78.2% | 68.7% | 57.9% | 88% | 53.2% | 53.9% | 26.6%
7 | COc1cc2ncnc(Nc3ccc(F)c(Cl)c3)c2cc1OCC(=O)N1CCOCC1 | 90.7% | 102% | 24.7% | 98.1% | 99.5% | 92.1% | 33% | 74.8% | 78.5% | 106% | 57.3% | 88.4% | 98.2% | 108% | 107% | 75.3% | 90.6% | 97.7% | 106% | 90.4%
8 | COc1ccc(OC)c(Nc2nnc(-c3cc(OC)c(OC)c(OC)c3)o2)c1 | 90.5% | 96.6% | 98.4% | 94.7% | 107% | 107% | 76.6% | 101% | 95% | 104% | 101% | 95.8% | 88.8% | 88.9% | 110% | 99.6% | 101% | 91.3% | 112% | 101%
9 | Fc1ccc(/C=C/[C@@H]2C[C@@H](F)CCO2)cc1 | 104% | 101% | 82.1% | 105% | 99.7% | 73.6% | 91% | 106% | 94.4% | 102% | 113% | 64.2% | 99.7% | 98.2% | 96.4% | 104% | 94.8% | 103% | 93.9% | 85.5%
10 | Cc1nc2ccccc2c(/C=C/c2ccc(F)cc2)c1C(=O)/C=C/c1ccccc1 | 20.7% | 50.6% | 37.7% | -4.45% (active) | -41.9% (active) | 50.6% | 5.78% (active) | 25% | 24.1% | 10.5% | 10.2% | 6.31% (active) | 31.1% | 22.4% | -3.77% (active) | 37.9% | 32.5% | 1.11% (active) | 7.87% (active) | 12.4%
11 | Cc1c2cnccc2c(C)c2c1c1cc(CO)ccc1n2C | -46.1% (active) | -68.5% (active) | -40.2% (active) | -48.8% (active) | -32.5% (active) | -20% (active) | -72.6% (active) | -28.2% (active) | -13.1% (active) | -51.2% (active) | -0.903% (active) | 1.71% (active) | -87.6% (active) | -52.1% (active) | -84.7% (active) | -28.8% (active) | -26.6% (active) | -68% (active) | -52.7% (active) | -90.9% (active)
12 | CC1(C)CC[C@]2(CO)CC[C@]3(C)[C@](O)([C@H](O)C[C@@H]4[C@@]5(C)CCCNC(C)(C)[C@@H]5CC[C@]43C)[C@@H]2C1 | 95% | 106% | 103% | 101% | 88.8% | 94% | 92.4% | 85.2% | 101% | 44.2% | 103% | 10.3% | 101% | 102% | 94.9% | 98.9% | 108% | 97.9% | 96.3% | 96.1%
13 | O=C(CCCCCCCC(=O)N1CCCCC1)N1CCCCC1 | 94.6% | 109% | 115% | 110% | 98.7% | 98.8% | 88.8% | 102% | 105% | 113% | 106% | 114% | 115% | 94.1% | 123% | 104% | 117% | 103% | 89.3% | 102%
14 | [N-]=[N+]=NCC1OC(n2cnc3c(NC(=O)Nc4ccccc4)ncnc32)C2OC(=O)CC12 (stereo not given) | 106% | 106% | 99.8% | 98.1% | 112% | 86.9% | 107% | 95.2% | 105% | 105% | 109% | 92.7% | 96.9% | 123% | -28.7% (active) | 103% | 100% | 97.8% | 122% | 108%
15 | Cc1ccc(OCCOCCOCCOCCOCCOc2ccc(C)n(O)c2=S)c(=S)n1O | 14.1% | 6.73% (active) | 21.5% | 10.5% | 3.62% (active) | 34.3% | 25.8% | 13.2% | -0.0239% (active) | 10.4% | 17.3% | 14.5% | 16.5% | 29.8% | 40.6% | 12.5% | 16.8% | 1.52% (active) | -3.93% (active) | -4.25% (active)
